In PubChem BioAssay (NCI):
About 79,000 compounds went through this panel and 15% of them were active in at least one assay; those are over-represented in the sample as a whole. Activity calls are given as the source filed them. Rule as the data show it: active = growth inhibition above about 70%; inactive = the rest.

Assay: NCI Yeast Anticancer Drug Screen. Data for the bub3 strain (AID 167)
Settings: S. cerevisiae bub3 mutant strain, at 5.0 µM (retest, dose inferred, filed as 0.5), stronger effect = higher value
Protocol: Growth inhibition of yeast strains with defined genetic alterations is measured as a screen for potential anti-cancer activity. Selected strains with alterations in DNA damage repair or cell cycle control were exposed to compounds and growth inhibition was measured relative to vehicle treated controls. The strain used in this assay is bub3

Structure (SMILES)	growth inhibition
CC(=O)[CH-]C(C)=O.CC(=O)[CH-]C(C)=O.N=CC=N.[Sn+2]	98% (active)
COc1cc(C2c3cc4c(cc3[C@@H](Nc3ccc([N+](=O)[O-])cc3)C3COC(=O)[C@H]23)OCO4)cc(OC)c1O (stereo not given in full)	54% (inactive)
CC(Br)C(=O)C(CCN(C)C)(c1ccccc1)c1ccc(Br)s1 (stereo not given)	-11% (inactive)
NC(=O)c1cc([N+](=O)[O-])c(Cl)c([N+](=O)[O-])c1	49% (inactive)
C#CCN1C(=O)N(CC#C)C(=O)C(CC#C)(C(CC=C)c2ccccc2)C1=O (stereo not given)	9% (inactive)
CCC1(O)C(=O)OCc2c1cc1n(c2=O)Cc2cc3cc4c(cc3nc2-1)OCO4 (stereo not given)	92% (active)
Cc1nnc2n1-c1ccc(Cl)cc1C(c1ccccc1)=[N+]([O-])C2	-1% (inactive)
[N-]=[N+]=NS(=O)(=O)c1ccccc1S(=O)(=O)N=[N+]=[N-]	-2% (inactive)
CC(=N\O)/C(C)=N/O.CC(=N\O)/C(C)=N/O.CC(=N\O)/C(C)=N/O.CC(=N\O)/C(C)=N/O.[CH3-].[CH3-].[Co].[Co]	-1% (inactive)

Same assay, conditions: S. cerevisiae bub3 mutant strain, at 50.0 µM (retest, dose inferred, filed as 5.0), stronger effect = higher value

Structure (SMILES)	growth inhibition
CC(=O)[CH-]C(C)=O.CC(=O)[CH-]C(C)=O.N=CC=N.[Sn+2]	99% (active)
COc1cc(C2c3cc4c(cc3[C@@H](Nc3ccc([N+](=O)[O-])cc3)C3COC(=O)[C@H]23)OCO4)cc(OC)c1O (stereo not given in full)	98% (active)
CC(Br)C(=O)C(CCN(C)C)(c1ccccc1)c1ccc(Br)s1 (stereo not given)	-5% (inactive)
NC(=O)c1cc([N+](=O)[O-])c(Cl)c([N+](=O)[O-])c1	97% (active)
C#CCN1C(=O)N(CC#C)C(=O)C(CC#C)(C(CC=C)c2ccccc2)C1=O (stereo not given)	98% (active)
CCC1(O)C(=O)OCc2c1cc1n(c2=O)Cc2cc3cc4c(cc3nc2-1)OCO4 (stereo not given)	89% (active)
Cc1nnc2n1-c1ccc(Cl)cc1C(c1ccccc1)=[N+]([O-])C2	-1% (inactive)
[N-]=[N+]=NS(=O)(=O)c1ccccc1S(=O)(=O)N=[N+]=[N-]	97% (active)
CC(=N\O)/C(C)=N/O.CC(=N\O)/C(C)=N/O.CC(=N\O)/C(C)=N/O.CC(=N\O)/C(C)=N/O.[CH3-].[CH3-].[Co].[Co]	13% (inactive)

Same assay, conditions: S. cerevisiae bub3 mutant strain, at 50.0 µM, stronger effect = higher value

Structure (SMILES)	growth inhibition
CC(=O)[CH-]C(C)=O.CC(=O)[CH-]C(C)=O.N=CC=N.[Sn+2]	93.3% (active)
COc1cc(C2c3cc4c(cc3[C@@H](Nc3ccc([N+](=O)[O-])cc3)C3COC(=O)[C@H]23)OCO4)cc(OC)c1O (stereo not given in full)	87.2% (active)
C/C(=N\N=C(\[Se])N(C)C)c1ccccn1	87.1% (active)
Cc1coc2c1CCC(C)C2 (stereo not given)	1.65% (inactive)
CC(Br)C(=O)C(CCN(C)C)(c1ccccc1)c1ccc(Br)s1 (stereo not given)	16.1% (inactive)
CN(C)P(N)(=S)N(C)C	-22.6% (inactive)
NC(=O)c1cc([N+](=O)[O-])c(Cl)c([N+](=O)[O-])c1	88.5% (active)
C#CCN1C(=O)N(CC#C)C(=O)C(CC#C)(C(CC=C)c2ccccc2)C1=O (stereo not given)	59% (inactive)
CCC1(O)C(=O)OCc2c1cc1n(c2=O)Cc2cc3cc4c(cc3nc2-1)OCO4 (stereo not given)	90% (active)
CN1C(=O)C(=Cc2cccc([N+](=O)[O-])c2)C(=O)N(C)C1=O	10.8% (inactive)
CC(C)N1COC2Cc3ccccc3CC21 (stereo not given)	-20.2% (inactive)
Cc1nnc2n1-c1ccc(Cl)cc1C(c1ccccc1)=[N+]([O-])C2	7.45% (inactive)
O=C(O)COc1nc(Cl)c(Cl)cc1Cl	15.6% (inactive)
NC(N)=Nc1c(N)ncnc1N	-0.8% (inactive)
CC(=O)OC1CCC2(C)C(=CCC3C2CCC2(C)C(Oc4ccccc4)CCC32)C1 (stereo not given)	-28.4% (inactive)
c1ccc(C2=NCN3CC23c2ccccc2)cc1 (stereo not given)	-48.8% (inactive)
[N-]=[N+]=NS(=O)(=O)c1ccccc1S(=O)(=O)N=[N+]=[N-]	49.1% (inactive)
C1=C/CCC2NC2C/C=C/CCC/1 (stereo not given)	-22.8% (inactive)
O=[N+]([O-])c1ccc(C2C3C(c4ccccc4)=NCCCN32)cc1 (stereo not given)	-12.2% (inactive)
O=C(COc1ccc(Cl)cc1C(=O)O)Nc1cccc(NC(=O)Nc2cccc(S(=O)(=O)F)c2)c1	1.95% (inactive)
CC(=N\O)/C(C)=N/O.CC(=N\O)/C(C)=N/O.CC(=N\O)/C(C)=N/O.CC(=N\O)/C(C)=N/O.[CH3-].[CH3-].[Co].[Co]	-12.7% (inactive)
CCOC(=O)C(Br)Br	23.3% (inactive)
